Each structure is given as a SMILES string. Unmarked numbers belong to inactive results. Results filed as inconclusive are left out. Calls of active or inactive are those of the source. Unless noted, the call rests on the fitted dose curve; in most records, active means well fitted curve in either direction with a large enough effect (not every such curve was filed as active); inconclusive means small, poorly fitted or top-dose-only effect, or another doubt; inactive means flat fitted curve, though single readings scatter. Where only a bound is given, the exact number is not on record here.

Assay [1] concerns the target Lysosomal acid glucosylceramidase (Homo sapiens) (UniProt P04062). In words: Glucocerebrosidase-p2 (AID 348; in the data active means potency below about 10 µM; further: potency means the concentration at half of the fitted maximal effect). The following applies: purified GBA, blue fluorogenic substrate, 40 min. An outline of the steps: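 Compounds titrated from 0.6 nM upwards against 0.2 nM enzyme in pH 5.9 citric acid/KH2PO4, taurocholate, tween-20; blue fluorogenic substrate 80 uM, 40 min room temperature, stopped and read Ex 365/Em 440 for AC50.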

Assay [2] can be described thus: AP1 Signaling Pathway (AID 357). Further: on the % scale 0 is the no-effect control and ±100 the full control effect. The following applies: ME-180 AP-1-bla reporter, EGF-induced, beta-lactamase ratio, 5 h; at 7.69 µM (top of the series) unless noted. An outline of the steps: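 Read-out was the 460nm/530nm emission ratio (excitation 405nm) after CCF4 loading for 2.5 hours at room temperature. Cells carried an AP-1-driven beta-lactamase reporter, were stimulated with EC50 EGF plus compound for 5 hours, and AC50 values came from titrations.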

Assay [3] concerns the target Cytochrome P450 1A2 (Homo sapiens) (UniProt P05177). Nature of the assay: p450-cyp1a2 (AID 410; calls by dose curve; further: potency means the concentration at half of the fitted maximal effect). The following applies: recombinant CYP1A2, luciferin-ME demethylation, luminescence; series mostly up to 11.4 µM. An outline of the steps:
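Luminescent readout of luciferin formed from Luciferin-ME by human CYP1A2; data normalized against complete inhibition by 57 uM furafylline. Enzyme 20nM, substrate 100uM at Km, 100mM KPO4 buffer, 60 min reaction at room temperature.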

Assay [4] can be described thus: Stat Signaling Pathway (AID 446).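 Further: ME-180 cervical cancer cells given 40 pM IL-6 alongside compound; SIE-controlled beta-lactamase reporter measured as 460/530 nm FRET emission ratio; on the % scale 0 is the no-effect control and ±100 the full control effect.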 The following applies: ME-180 SIE beta-lactamase reporter, IL-6 stimulated, 5 h; at 7.69 µM (top of the series) unless noted. An outline of the steps: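 ME-180 cells carrying a SIE-driven beta-lactamase reporter are stimulated with 40 pM IL-6 for 5 h at 37C in the presence of compound. The 460/530 nm FRET substrate ratio is read after 2.5 h at RT. Data are normalised to 300 pM IL-6 and to 125 nM JAK inhibitor controls.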

Assay [5] deals with Glucocorticoid receptor (Homo sapiens) (UniProt P04150). In words: GR-GFP Redistribution (AID 450;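 active means compounds whose dose series gives a full or clear partial fitted curve of increased nuclear translocation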; further: potency means the concentration at half of the fitted maximal effect). The following applies: U2OS GR-GFP nuclear translocation, laser cytometry, 2 h.
Sequence of Glucocorticoid receptor (Homo sapiens) (P04150 whole entry, looked up): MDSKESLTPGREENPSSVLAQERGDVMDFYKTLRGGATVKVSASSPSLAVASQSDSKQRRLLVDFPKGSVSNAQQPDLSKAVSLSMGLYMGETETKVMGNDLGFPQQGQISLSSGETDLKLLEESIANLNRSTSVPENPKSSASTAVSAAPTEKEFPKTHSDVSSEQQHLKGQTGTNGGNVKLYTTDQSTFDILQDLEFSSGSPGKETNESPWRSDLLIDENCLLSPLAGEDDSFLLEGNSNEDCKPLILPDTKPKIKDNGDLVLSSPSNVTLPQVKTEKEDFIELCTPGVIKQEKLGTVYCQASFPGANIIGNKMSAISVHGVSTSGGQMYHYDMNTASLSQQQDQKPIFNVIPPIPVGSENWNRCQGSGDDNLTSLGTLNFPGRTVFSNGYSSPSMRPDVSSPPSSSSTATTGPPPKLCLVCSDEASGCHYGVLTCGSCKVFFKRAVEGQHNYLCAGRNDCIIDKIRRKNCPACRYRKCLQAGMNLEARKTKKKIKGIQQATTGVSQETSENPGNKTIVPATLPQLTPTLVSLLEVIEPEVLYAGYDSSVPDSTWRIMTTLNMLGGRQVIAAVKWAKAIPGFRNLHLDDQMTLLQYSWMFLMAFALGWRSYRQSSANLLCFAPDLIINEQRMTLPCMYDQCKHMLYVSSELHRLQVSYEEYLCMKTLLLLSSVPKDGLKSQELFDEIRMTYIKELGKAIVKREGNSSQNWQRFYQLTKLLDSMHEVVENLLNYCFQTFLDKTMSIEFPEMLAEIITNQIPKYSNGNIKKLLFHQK
Assay [6] shares this target. Nature of the assay: GR-EFC Redistribution (AID 451; calls by dose curve; further: potency means the concentration at half of the fitted maximal effect). The following applies: CHO-K1 GR-EFC translocation, beta-gal luminescence, 2 h. An outline of the steps:
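CHO-K1 cells expressing nuclear EA and GR-ED fragments of b-gal; compounds titrated up to 46 uM final, 2 h at 37 C. GR nuclear translocation read as complemented b-gal luminescence after 1 h RT detection.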

Assay [7] addresses Mitogen-activated protein kinase 10 (Mus musculus) (UniProt Q61831). Nature of the assay: JNK3 AlphaScreen Assay (AID 530).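 Further: kinase came from lysate of stimulated human HepG2 cells; signal reports phosphorylation of biotinylated GST-cJun 1-79 at Ser73 with 10 µM ATP; on the % scale 0 is the no-effect control and ±100 the full control effect.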 The following applies: JNK3 lysate, c-Jun phosphorylation; series mostly up to 11.4 µM. An outline of the steps:
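Pre-activated (IL-1β/TNFα) JNK3 in HepG2 lysates phosphorylates biotin-GST-cJun(1-79), 10 uM ATP; anti-phospho-cJun(Ser73) AlphaScreen read at room temperature, pH 7.6 Tris buffer. Compounds pre-incubated 15 min as titrations.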
(In general: Alpha assays give light when donor and acceptor beads are brought close together.)

The target of assay [8] is 3',5'-cyclic-AMP phosphodiesterase 4B (Homo sapiens) (UniProt Q07343). Nature of the assay: qHTS Assay for Inhibitors of PDE-IV (AID 607; active means well fitted activation curve with a large enough effect in the main read-out, with a control signal flat, not every such curve was filed as active; further: % of control where 0% means no effect). The following applies: HEK293 ACTOne CNG channel cells, membrane potential fluorescence; series mostly up to 22.9 µM. An outline of the steps:
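HEK293 ACTOne cells with CNG channel (1000/well), endogenous PDE4; membrane potential dye, compounds up to 22.9 uM final. Fluorescence Ex 535/Em 590; RO 20-1724 (100 uM final) as reference.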
(In general: Quantitative high-throughput screening tests each substance at several concentrations.)

The target in assay [9] is Cytochrome P450 2C9 (Homo sapiens) (UniProt P11712). In words: qHTS Assay for Inhibitors and Substrates of Cytochrome P450 2C9 (AID 883; active means well fitted curve in the direction sought with a large enough effect; an effect the other way counts as inactive or inconclusive; further: nearly all actives have a fitted effect of over 60% in size; further: potency means the concentration at half of the fitted maximal effect; on activity change, negative = inhibition: on the % scale 0 is the no-effect control and ±100 the full control effect). The following applies: recombinant CYP2C9, luciferin-H luminescence, 60 min; series mostly up to 11.4 µM. An outline of the steps: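 Signal: luciferase luminescence reporting luciferin produced by CYP2C9. Conditions: 10nM enzyme, Luciferin-H 100uM at KM, 25mM KPO4, 37C, 60 min NADPH-driven reaction. Reference: 57uM sulphaphenazole as 100% inhibition.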
Sequence of Cytochrome P450 2C9 (Homo sapiens) (P11712 whole entry, looked up): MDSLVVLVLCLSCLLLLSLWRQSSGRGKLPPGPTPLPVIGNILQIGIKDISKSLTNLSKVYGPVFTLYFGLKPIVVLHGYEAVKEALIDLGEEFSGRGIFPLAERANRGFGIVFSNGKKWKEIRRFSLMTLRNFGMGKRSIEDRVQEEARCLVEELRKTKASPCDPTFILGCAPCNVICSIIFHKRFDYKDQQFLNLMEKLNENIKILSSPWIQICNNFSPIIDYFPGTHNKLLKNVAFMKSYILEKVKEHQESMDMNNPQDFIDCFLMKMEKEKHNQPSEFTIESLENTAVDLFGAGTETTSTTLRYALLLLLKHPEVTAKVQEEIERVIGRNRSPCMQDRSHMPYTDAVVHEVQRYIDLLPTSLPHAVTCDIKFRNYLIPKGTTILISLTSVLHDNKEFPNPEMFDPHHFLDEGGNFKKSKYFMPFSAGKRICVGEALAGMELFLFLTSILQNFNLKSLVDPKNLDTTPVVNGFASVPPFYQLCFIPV

Assay [10] concerns the target Cytochrome P450 3A4 (Homo sapiens) (UniProt P08684). Nature of the assay: qHTS Assay for Activators of Cytochrome P450 3A4 (AID 885; active means well fitted curve in the direction sought with a large enough effect; an effect the other way counts as inactive or inconclusive; further: nearly all actives have a fitted effect of over 65% in size). The following applies: recombinant CYP3A4, Luciferin-PPXE luminescence, 60 min; series mostly up to 11.4 µM. An outline of the steps: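 Human CYP3A4 (20 nM) with Luciferin-PPXE at 25 uM (its KM) in 200 mM KPO4; 10 min compound preincubation, then NADPH regeneration and 60 min reaction at RT. Luciferin read by luminescence; normalized to 57 uM ketoconazole full inhibition.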

In assay [11] the target is Cytochrome P450 2C19 (Homo sapiens) (UniProt P33261). In words: qHTS Assay for Inhibitors and Substrates of Cytochrome P450 2C19 (AID 899; active means well fitted curve in the direction sought with a large enough effect; an effect the other way counts as inactive or inconclusive; further: potency means the concentration at half of the fitted maximal effect; nearly all actives have a fitted effect of over 60% in size). The following applies: recombinant CYP2C19, luciferin-H EGE luminescence; series mostly up to 11.4 µM. An outline of the steps: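 Signal comes from luciferase acting on luciferin released by CYP2C19-mediated hydroxylation of Luciferin-H EGE, 10uM (KM). Assay mix: 5nM enzyme, 50mM KPO4; 60 min at 37C with NADPH regeneration. Data normalized against 57uM ketoconazole.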
Sequence of Cytochrome P450 2C19 (Homo sapiens) (P33261 whole entry, looked up): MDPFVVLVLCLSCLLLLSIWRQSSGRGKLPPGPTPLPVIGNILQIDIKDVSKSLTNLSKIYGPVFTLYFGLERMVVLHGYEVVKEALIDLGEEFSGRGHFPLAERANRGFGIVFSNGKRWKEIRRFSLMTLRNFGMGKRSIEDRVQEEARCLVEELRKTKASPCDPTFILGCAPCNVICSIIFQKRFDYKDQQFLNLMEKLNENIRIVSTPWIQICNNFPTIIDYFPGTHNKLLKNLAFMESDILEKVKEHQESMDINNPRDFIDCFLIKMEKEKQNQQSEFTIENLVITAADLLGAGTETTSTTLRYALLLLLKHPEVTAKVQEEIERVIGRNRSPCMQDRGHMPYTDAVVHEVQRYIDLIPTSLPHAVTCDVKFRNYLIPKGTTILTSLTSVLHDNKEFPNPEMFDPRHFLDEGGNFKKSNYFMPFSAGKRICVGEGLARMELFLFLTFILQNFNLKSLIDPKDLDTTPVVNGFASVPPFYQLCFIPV

Assay [12] has as its target Cytochrome P450 3A4 (Homo sapiens) (UniProt P08684). Nature of the assay: qHTS Assay for Inhibitors and Substrates of Cytochrome P450 3A4 (AID 884; active means well fitted curve in the direction sought with a large enough effect; an effect the other way counts as inactive or inconclusive; further: potency means the concentration at half of the fitted maximal effect; nearly all actives have a fitted effect of over 50% in size). The following applies: recombinant CYP3A4, Luciferin-PPXE luminescence; series mostly up to 57.1 µM. An outline of the steps: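 20 nM human CYP3A4 with 25 uM Luciferin-PPXE (at KM) in 200 mM KPO4, preincubated 10 min with compound; NADPH regeneration started a 60 min RT reaction. Luciferin detected by luminescence, normalized to 57 uM ketoconazole as full inhibition.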

Sequence of Cytochrome P450 3A4 (Homo sapiens) (P08684 whole entry, looked up): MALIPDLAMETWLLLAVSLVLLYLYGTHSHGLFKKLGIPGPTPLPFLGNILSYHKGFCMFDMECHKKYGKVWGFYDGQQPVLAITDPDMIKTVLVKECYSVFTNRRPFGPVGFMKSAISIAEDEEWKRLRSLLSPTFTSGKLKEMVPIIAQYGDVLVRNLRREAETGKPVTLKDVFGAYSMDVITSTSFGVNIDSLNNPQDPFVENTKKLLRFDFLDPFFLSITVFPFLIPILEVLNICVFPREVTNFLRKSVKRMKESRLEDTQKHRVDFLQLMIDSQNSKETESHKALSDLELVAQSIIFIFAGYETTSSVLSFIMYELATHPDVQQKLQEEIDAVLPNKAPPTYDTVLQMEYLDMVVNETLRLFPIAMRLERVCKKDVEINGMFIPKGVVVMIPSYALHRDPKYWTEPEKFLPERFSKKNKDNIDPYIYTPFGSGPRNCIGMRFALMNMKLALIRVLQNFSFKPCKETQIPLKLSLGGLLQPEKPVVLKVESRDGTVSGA
Sequence of Cytochrome P450 1A2 (Homo sapiens) (P05177 whole entry, looked up): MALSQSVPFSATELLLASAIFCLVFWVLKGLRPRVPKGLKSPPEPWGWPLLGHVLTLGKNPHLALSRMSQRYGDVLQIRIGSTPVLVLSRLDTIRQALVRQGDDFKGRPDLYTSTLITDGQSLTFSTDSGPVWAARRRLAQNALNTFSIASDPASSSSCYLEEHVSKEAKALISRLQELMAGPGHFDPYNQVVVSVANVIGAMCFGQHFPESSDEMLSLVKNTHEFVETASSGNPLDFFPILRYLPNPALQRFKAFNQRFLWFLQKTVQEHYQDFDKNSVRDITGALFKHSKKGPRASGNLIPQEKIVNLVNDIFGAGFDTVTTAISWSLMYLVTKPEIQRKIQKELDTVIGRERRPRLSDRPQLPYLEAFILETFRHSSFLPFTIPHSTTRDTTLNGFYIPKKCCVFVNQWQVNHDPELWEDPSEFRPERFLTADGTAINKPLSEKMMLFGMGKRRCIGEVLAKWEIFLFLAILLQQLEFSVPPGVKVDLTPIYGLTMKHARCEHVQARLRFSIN
Sequence of Lysosomal acid glucosylceramidase (Homo sapiens) (P04062 whole entry, looked up): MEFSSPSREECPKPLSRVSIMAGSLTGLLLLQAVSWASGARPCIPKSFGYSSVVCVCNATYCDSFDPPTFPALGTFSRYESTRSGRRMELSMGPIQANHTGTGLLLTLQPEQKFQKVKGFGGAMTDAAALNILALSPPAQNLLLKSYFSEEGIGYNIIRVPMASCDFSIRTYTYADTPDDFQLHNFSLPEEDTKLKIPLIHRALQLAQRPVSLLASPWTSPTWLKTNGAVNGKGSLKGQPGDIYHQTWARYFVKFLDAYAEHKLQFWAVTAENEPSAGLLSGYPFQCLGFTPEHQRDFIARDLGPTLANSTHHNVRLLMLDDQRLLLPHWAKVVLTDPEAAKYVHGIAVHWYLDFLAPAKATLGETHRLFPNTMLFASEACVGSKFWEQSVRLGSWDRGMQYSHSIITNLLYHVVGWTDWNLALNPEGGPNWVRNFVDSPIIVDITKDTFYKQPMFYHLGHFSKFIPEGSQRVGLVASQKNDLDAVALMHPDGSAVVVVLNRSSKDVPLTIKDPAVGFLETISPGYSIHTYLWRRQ
Sequence of 3',5'-cyclic-AMP phosphodiesterase 4B (Homo sapiens) (Q07343 whole entry, looked up): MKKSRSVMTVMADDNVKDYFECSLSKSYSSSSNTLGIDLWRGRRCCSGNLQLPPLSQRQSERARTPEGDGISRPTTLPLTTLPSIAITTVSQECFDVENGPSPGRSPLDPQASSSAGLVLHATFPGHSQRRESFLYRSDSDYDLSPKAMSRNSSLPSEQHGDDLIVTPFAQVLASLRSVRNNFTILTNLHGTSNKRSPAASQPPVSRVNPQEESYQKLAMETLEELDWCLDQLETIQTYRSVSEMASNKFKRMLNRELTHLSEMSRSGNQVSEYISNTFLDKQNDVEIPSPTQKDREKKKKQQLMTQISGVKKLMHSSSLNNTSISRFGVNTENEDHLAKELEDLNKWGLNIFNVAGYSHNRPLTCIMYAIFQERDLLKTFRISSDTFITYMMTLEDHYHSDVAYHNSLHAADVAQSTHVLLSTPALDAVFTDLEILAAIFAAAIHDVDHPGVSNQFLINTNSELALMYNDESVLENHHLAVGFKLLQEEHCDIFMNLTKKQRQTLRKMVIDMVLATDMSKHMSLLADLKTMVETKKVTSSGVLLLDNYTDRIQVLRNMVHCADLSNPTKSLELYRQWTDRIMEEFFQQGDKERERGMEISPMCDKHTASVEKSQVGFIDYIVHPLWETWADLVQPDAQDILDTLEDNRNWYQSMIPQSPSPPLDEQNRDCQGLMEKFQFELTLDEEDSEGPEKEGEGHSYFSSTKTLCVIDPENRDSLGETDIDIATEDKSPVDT

Regarding `Oc1ccc(Cc2cc(Cl)cc(Cl)c2O)cc1Cl`, the Potency was greater than 11.4 µM in assay [1]; 1.58 µM (active) in [3]; greater than 46 µM in [5]; greater than 9.22 µM in [6]; 0.199 µM (active) in assay [9]; 1.26 µM (active) in assay [11]. The activity change, negative = inhibition in [2] is -21.8%. The activity, negative = inhibition in assay [4] is -9.97%. Moreover, the Potency result in [7], in assay [8] and in assay [10] was “inactive” throughout.
Take `Cc1ccc(S(=O)(=O)Nc2ccccc2C=O)cc1`: the Potency in assay [1] was greater than 11.4 µM; in assay [5], greater than 46 µM; in [6], greater than 9.22 µM; in assay [11], 5.01 µM (active). In [2], the activity change, negative = inhibition was -0.783%. The Potency result in assay [3], in assay [7], in assay [8] and in assay [9] was “inactive” each time. For the same molecule, in assay [4], the activity, negative = inhibition was 24%.
In the case of `CN(C)C[C@H]1CCC2=C(C1=O)C(c1ccc(Cl)c(Cl)c1)C1=C(CC[C@H](CN(C)C)C1=O)O2`, the Potency in assay [1] is greater than 11.4 µM; in [5], greater than 46 µM; in assay [6] it was greater than 9.22 µM; in assay [12] it was 0.398 µM (active). The activity change, negative = inhibition in [2] was 0.767%; in assay [3], -2% [at 2.29 µM]. Also, the activity, negative = inhibition in [4] was 13.6%. Further, the Potency result in [7], in assay [8] and in assay [10] was “inactive” in each case.
For the molecule `O=C(c1ccccc1)[C@H](Nc1ccc2ccccc2c1)c1ccccc1`, the Potency in assay [1] is greater than 11.4 µM; in assay [3] it was 0.794 µM (active); in [5] it was greater than 46 µM; in assay [6], greater than 9.22 µM; in assay [12] it was 3.16 µM (active). For the same molecule, in assay [2], the activity change, negative = inhibition is 23.6%. Further, the activity, negative = inhibition in [4] was -0.0129%. Moreover, the Potency result in [7], in assay [8] and in [10] was “inactive” throughout.
Consider `Cc1ccc(N[C@H](c2ccccc2)c2ccc3cccnc3c2O)cc1`, for which the Potency in assay [1] is greater than 11.4 µM; in assay [5] it was greater than 46 µM; in assay [6] it was greater than 9.22 µM. In addition, the activity change, negative = inhibition in assay [2] is -6.67%; in assay [3], -24.5% [at 2.29 µM]. Moreover, the activity, negative = inhibition in [4] was 3.71%. In addition, the Potency result in [7], in assay [8] and in assay [10] was “inactive” in each case.
For the molecule `COc1ccc2c(Cc3c4ccccc4cc4ccccc34)cncc2c1O`, the Potency in assay [1] was greater than 11.4 µM; in [3], 0.126 µM (active); in [5], greater than 46 µM; in [6] it was greater than 9.22 µM; in [11], 2.51 µM (active). The activity change, negative = inhibition in [2] is 9.25%. The activity, negative = inhibition in assay [4] was -0.764%. The Potency entry in assay [7], in assay [8] and in [10] was “inactive” in each case.
As for `C[C@@]12C[C@H](O)[C@@H]3[C@H](CCC4=CC(=O)CC[C@]43C)[C@H]1CC[C@@H]2c1csc(N)n1`, the Potency in assay [1] is greater than 11.4 µM; in assay [5], 1.73 µM (active); in [6], greater than 9.22 µM; in assay [12] it was 2.51 µM (active); in assay [11], 3.98 µM (active). The figures for the activity change, negative = inhibition in assay [2] and in assay [3] were 4.13% and -9.8% [at 2.29 µM], respectively. Further, the activity, negative = inhibition in assay [4] was -3.43%. For the same molecule, the Potency entry in [7], in assay [8] and in assay [10] was “inactive” in each case.
